This is a sample that favours compounds with a hit; in the whole collection about 2.1% have one here.
aDG glyco up = increases alpha dystroglycan glycosylation | AID 624168 | Pro5-aDG cells, alpha-DG glycosylation AlphaScreen (IIH6); 0% Pro5, 100% B10-LARGE cell signal | 360,000 tested, 0.22% active | activation, % at 10 µM;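 active = activation of at least 8% versus controls, or a plate z-score of at least 8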;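 note: Pro5 are CHO cells carrying HIG-tagged alpha-DG that lacks glycosylation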
Env fusion inh = HIV envelope-mediated fusion inhibition; AID 651610; inhibition, % at 12.3 µM; 360,000 tested, 1.1% active; HeLa-JRFL Env/CEM21 cell fusion, luciferase;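 active = mean replicate inhibition score of at least 50 and every replicate individually at or above 50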
COUP-TFII inh = blocks human COUP-TFII nuclear receptor; P24468; HEK293T NGFI-A luciferase reporter, luminescence; inhibition, % at 8.6 µM; 370,000 tested, 0.7% active;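 active = inhibition above a per-plate cutoff, mean inhibition of test wells between control levels plus 3 SD, cut at about 38% in these data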;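 note: cells cotransfected with COUP-TFII expression vector driving the NGFI-A reporter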
Target sequence (P24468 whole entry, looked up): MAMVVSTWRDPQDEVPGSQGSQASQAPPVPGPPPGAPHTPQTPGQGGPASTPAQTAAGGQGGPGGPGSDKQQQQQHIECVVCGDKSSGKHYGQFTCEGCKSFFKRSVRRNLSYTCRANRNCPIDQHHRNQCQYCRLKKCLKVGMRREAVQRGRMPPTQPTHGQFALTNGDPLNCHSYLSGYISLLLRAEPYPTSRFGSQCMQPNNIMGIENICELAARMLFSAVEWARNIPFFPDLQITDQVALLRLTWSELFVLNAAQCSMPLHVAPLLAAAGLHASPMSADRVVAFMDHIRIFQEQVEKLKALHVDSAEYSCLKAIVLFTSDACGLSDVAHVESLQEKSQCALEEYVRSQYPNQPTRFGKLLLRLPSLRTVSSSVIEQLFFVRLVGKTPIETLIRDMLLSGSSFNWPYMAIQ
GalR3 antagonist = human GalR3 antagonism; O60755; HEK293 GalR3-CNG cAMP membrane potential fluorescence; galR3 body fused to GalR1 C-terminus; inhibition, % at 3 µM; 360,000 tested, 0.44% active; AID 651719;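 active = inhibition above the screen-wide average plus 3 SD, cut at about 13% in these data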;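 note: forskolin and galanin both at EC90 stimulate the cells; cAMP rise reported by CNG channel membrane potential dye signal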
Gli-Sufu block = blocks Gli-Sufu signaling in a luciferase reporter; Sufu-KO-LIGHT fibroblasts, Gli luciferase reporter luminescence; inhibition, % at 5 µM; 340,000 tested, 0.74% active; AID 588413;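 active = inhibition above about 55%, limit read from the data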
Gli antag conf = Gli-SUFU antagonism confirmation, single concentration; shares compounds with Gli-Sufu block; Sufu-KO-LIGHT cells, Gli luciferase reporter, luminescence; AID 602428; 2,500 tested, 40% active; inhibition, % at 5 µM;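 active = mean inhibition at 5 µM reaching about 45%, limit read from the data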
Gli cytotox = cytotoxic in Gli-SUFU antagonist counter-screen | cytotoxicity, % at 5 µM | 2,500 tested, 32% active | shares compounds with Gli-Sufu block | Sufu-KO-LIGHT cells cytotoxicity, ATP luminescence | AID 651994;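 active = mean cytotoxicity at 5 µM above about 25%, limit read from the data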;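 note: cells exposed to compound overnight for roughly 16 to 18 hours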
Wnt3a counter = Wnt3a reporter inhibition counter-screen; Wnt-LIGHT cells, Wnt3a-driven luciferase reporter, luminescence; 2,500 tested, 20% active; shares compounds with Gli-Sufu block; inhibition, % at 6.25 µM;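 active = mean inhibition above about 25%, limit read from the data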
Numbers stand for hits.

For CCOC(=O)CNC(=O)c1c(C)nn(-c2ccccc2)c1Cl the results were aDG glyco up inactive, Env fusion inh inactive, COUP-TFII inh inactive, GalR3 antagonist inactive, Gli-Sufu block 95, Gli antag conf inactive, Gli cytotox inactive and Wnt3a counter inactive.
For O=[N+]([O-])c1cc(/C=N/N/C(=N/c2ccccn2)c2ccccn2)ccc1O the results were aDG glyco up inactive, Env fusion inh inactive, COUP-TFII inh inactive, GalR3 antagonist inactive, Gli-Sufu block 79, Gli antag conf inactive, Gli cytotox 27 and Wnt3a counter inactive.
`CC(=O)OCC1OC(c2ccccc2)C(OC(C)=O)C(OC(C)=O)C1OC(C)=O` (configuration not stated) gave aDG glyco up inactive, Env fusion inh inactive, COUP-TFII inh inactive, GalR3 antagonist inactive and Gli-Sufu block inactive.
For COc1ccc(NC(=O)C2CCN(c3nc(C)nc4c3CCC4)CC2)cc1 the results were aDG glyco up inactive, Env fusion inh 54, COUP-TFII inh inactive, GalR3 antagonist inactive and Gli-Sufu block inactive.
`CCN1CCN(S(=O)(=O)c2c[nH]c(C(=O)OC)c2)CC1` gave aDG glyco up inactive, COUP-TFII inh inactive and Gli-Sufu block inactive.
Cn1c(=O)[nH]c(=O)c2c1ncn2CCN1CCOCC1 was read as aDG glyco up inactive, COUP-TFII inh inactive, GalR3 antagonist inactive, Gli-Sufu block 92, Gli antag conf inactive, Gli cytotox inactive and Wnt3a counter inactive.
Screening O=C(C[C@@H]1CC[C@H](NC(=O)Cc2cccnc2)[C@@H](CO)O1)Nc1ccc(-c2ccccc2)cc1 returned Env fusion inh inactive.
Screening Cn1nnnc1SCc1nc2scc(-c3ccccc3)c2c(=O)[nH]1 returned aDG glyco up inactive, Env fusion inh inactive, COUP-TFII inh inactive, GalR3 antagonist inactive and Gli-Sufu block inactive.
C#CCN(C[C@@H]1[C@@H](OC(=O)NC2CCCC2)[C@@H](OC(=O)NC2CCCC2)Cn2c(=O)ccc(=O)n21)S(=O)(=O)c1ccc(C)cc1 was read as aDG glyco up inactive, Env fusion inh inactive, COUP-TFII inh inactive and GalR3 antagonist inactive.
`C=C1C(=O)OC2C=C(CO)C3OC3C3OC3(C)CC(OC(=O)/C(=C/C)COC(C)=O)C12` (configuration not stated) gave aDG glyco up inactive, Env fusion inh inactive, COUP-TFII inh inactive, GalR3 antagonist inactive, Gli-Sufu block 68, Gli antag conf 61, Gli cytotox inactive and Wnt3a counter 57.
For COC(=O)c1ccc2c(c1)C(C)(C)C(/C=C/c1ccc(OC)c(OC)c1OC)=[N+]2C the results were aDG glyco up inactive, COUP-TFII inh inactive, GalR3 antagonist inactive and Gli-Sufu block inactive.
For COc1ccc2c(c1)C(C)=CC(C)(C)N2S(=O)(=O)c1ccc(C)cc1 the results were aDG glyco up inactive, Env fusion inh inactive, COUP-TFII inh inactive, GalR3 antagonist inactive, Gli-Sufu block 67, Gli antag conf 56, Gli cytotox 58 and Wnt3a counter 30.
For CCc1nn(CCCC(=O)NCc2ccccc2Br)c(=O)c2cc3occc3n12 the results were aDG glyco up inactive, Env fusion inh inactive, COUP-TFII inh inactive, GalR3 antagonist inactive, Gli-Sufu block 82, Gli antag conf inactive, Gli cytotox inactive and Wnt3a counter inactive.
CCCCN1C2=NCCCN2c2cc(C)c(C)cc21 was read as aDG glyco up inactive, COUP-TFII inh inactive, GalR3 antagonist inactive, Gli-Sufu block 64, Gli antag conf 67, Gli cytotox 39 and Wnt3a counter 29.
Screening CCc1c(C)nc2cc(-c3ccc(OC)c(OC)c3)nn2c1N1CCCC1 returned aDG glyco up inactive, COUP-TFII inh inactive, GalR3 antagonist inactive, Gli-Sufu block inactive, Gli antag conf 55, Gli cytotox 33 and Wnt3a counter inactive.
CCCNC(=O)N1C[C@@H](O)COC[C@H]2O[C@H](CC(=O)NCc3ccncn3)CC[C@@H]21 was read as Env fusion inh inactive.
OCCC1CN(Cc2nc(-c3ccc(F)cc3)cs2)CCN1CCc1ccccc1 (configuration not stated) was read as aDG glyco up inactive, Env fusion inh inactive, COUP-TFII inh inactive, GalR3 antagonist inactive and Gli-Sufu block inactive.
Screening O=C(Nc1ccc(F)cc1)Nc1ccc2c(c1)[C@H]1C[C@H](CC(=O)N3CCOCC3)O[C@H](CO)[C@H]1O2 returned Env fusion inh inactive.
Screening c1ccc(-c2cn(-c3ccccc3)c3[n+]2CCCS3)cc1 returned aDG glyco up inactive, Env fusion inh inactive, COUP-TFII inh inactive, GalR3 antagonist inactive, Gli-Sufu block 68, Gli antag conf 69, Gli cytotox 33 and Wnt3a counter 33.
C[C@H](CO)N1C[C@H](C)[C@H](CN(C)S(=O)(=O)c2ccccc2C#N)OCc2ccccc2-c2ccccc2C1=O was read as Env fusion inh inactive.
Cc1cc(C)cc(NC(=S)N(CCN(C)C)C(C)c2cccnc2)c1 (configuration not stated) was read as aDG glyco up inactive, Env fusion inh inactive, COUP-TFII inh inactive, GalR3 antagonist inactive, Gli-Sufu block inactive, Gli antag conf inactive, Gli cytotox inactive and Wnt3a counter inactive.
`C[C@@H]1CCCCO[C@@H](CN(C)C(=O)Cc2ccccc2)[C@@H](C)CN([C@H](C)CO)C(=O)c2cc(NC(=O)CCCN(C)C)ccc2O1` gave Env fusion inh inactive.
For S=c1nc(C2COc3ccccc3O2)[nH][nH]1 (configuration not stated) the results were aDG glyco up inactive, Env fusion inh inactive, COUP-TFII inh inactive, GalR3 antagonist inactive and Gli-Sufu block inactive.
Screening COc1cccc2sc(N(CCCN(C)C)C(=O)c3ccc(S(=O)(=O)N4CCc5ccccc5C4)cc3)nc12 returned aDG glyco up inactive, Env fusion inh inactive, COUP-TFII inh inactive, GalR3 antagonist inactive and Gli-Sufu block inactive.
Screening COc1cccc(S(=O)(=O)Nc2ccc3c(c2)[C@H]2C[C@@H](CC(=O)N4CCCCC4)O[C@@H](CO)[C@H]2O3)c1 returned Env fusion inh inactive.
For O=C(CCS(=O)(=O)c1ccccc1)Nc1ccccc1N1CCOCC1 the results were aDG glyco up inactive, Env fusion inh inactive, COUP-TFII inh inactive, GalR3 antagonist inactive, Gli-Sufu block 66, Gli antag conf inactive, Gli cytotox inactive and Wnt3a counter inactive.
For Cc1nn(Cc2noc(C(=O)NC3CCC(C)CC3)n2)c(C)c1Br (configuration not stated) the results were aDG glyco up inactive, Env fusion inh inactive, COUP-TFII inh inactive, GalR3 antagonist inactive, Gli-Sufu block inactive, Gli antag conf 80, Gli cytotox 29 and Wnt3a counter inactive.

From PubChem BioAssay
